Experimental findings from PubChem BioAssay AID651593 (National Center for Advancing Translational Sciences (NCATS), 2012) are described below.

About 860 (78%) of roughly 1,100 compounds were called active. Another 19% or so got no clear call; they are omitted. So high a share suggests a set chosen from earlier hits. The list shows a part of the results. Unmarked numbers belong to inactive results. The call rests on the fitted dose curve; in most records, active means well fitted activation curve with a large enough effect; inconclusive means small, poorly fitted or top-dose-only effect; inactive means flat fitted curve, though single readings scatter.
Potency means the concentration at half of the fitted maximal effect.

The nature of this experiment: qHTS of Nrf2 Activators: Hit Validation in Primary Assay. Further: nearly all actives have a fitted effect of over 70% in size. On activation: 0% is about no effect. To be noted: Nrf2/ARE reporter cell assay; Potency: activation; series mostly up to 46.1 µM; activation: at the top concentration. In a few lines:
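AREc32 cells stably carrying an ARE-driven firefly luciferase, plated overnight, then exposed 24 h at 37 °C to compounds at several concentrations. ARE activation read as luminescence with Steady-Glo after 30 min at room temperature.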
On the technique in general: Quantitative high-throughput screening tests each substance at several concentrations.
As for `Brc1ccc(-c2nnc(-c3cccnc3)c3conc23)cc1`, the Potency is 0.517 µM (active). Same read-out and setting: with `O=C(Nc1cnc2ccccc2c1)c1ccco1` the figure was 2.91 µM (active); with `Cc1ccccc1OCC(=O)Nc1ccccc1CO`, 6.51 µM (active); with `O=[N+]([O-])c1cnccc1-n1nnc2ccccc21`, 18.4 µM (active). `COC(=O)c1ccc(Cl)cc1NC(=O)/C=C/c1ccc(C)o1`: the Potency was 2.06 µM (active). On the same count and under the same terms, the result for `O=C(Nc1ccc2nsnc2c1)c1cccs1` reads 6.51 µM (active). For `COc1ccc(Cl)cc1C(=O)NC(=S)Nc1nc(C)cc(C)n1`, the “activation” value is 5.97%. On to `O=C(NN/C(=N/S(=O)(=O)c1ccc(Cl)cc1)c1ccccc1)c1cccc(Cl)c1`, for which the Potency was 9.2 µM (active). Still for that read-out and setting: the result for `COc1ccc(COc2ccsc2C(=O)Nc2ccc(Cl)cc2)cc1` reads 4.61 µM (active). Regarding `O=C(Nc1nnc(-c2cccs2)s1)C1CC1`, the Potency is 9.2 µM (active). On the same count and under the same terms, the result for `O=C(CSc1nnc(-c2ccco2)c(-c2ccco2)n1)c1ccccc1` reads 5.17 µM (active); that for `Cc1nc(/N=C(\N)NC(=O)c2ccccc2)nc2ccccc12`, 2.31 µM (active). On the same count and under the same terms, the result for `O=C(Oc1cccc(-c2cnc3ccccc3n2)c1)c1ccco1` reads 3.26 µM (active).

On to `Oc1ccccc1C=NN=Cc1c(O)ccc2ccccc12`, for which the Potency is 3.66 µM (active). Take `c1ccc(-c2cc3c(-n4cccc4)ncnc3o2)cc1`: the Potency was 2.06 µM (active).

As for `CS(=O)(=O)c1nc(S(=O)(=O)c2ccc(Cl)cc2)c(N2CCOCC2)s1`, the Potency was 4.11 µM (active).

Regarding `N#Cc1nc(-c2ccco2)oc1N1CCCC1`, the Potency was 2.31 µM (active). On the same count and under the same terms, with `O=C1C(=Cc2ccco2)CCCC1=Cc1ccco1` the figure was 3.26 µM (active). On the same count and under the same terms, with `O=C(NNC(=O)c1sccc1-n1cccc1)c1cccc(Cl)c1` the figure was 2.59 µM (active); with `C#CCSc1nc(-c2cccs2)ccc1C#N`, 4.61 µM (active).

With `c1coc(-c2cnc3ccccc3n2)c1`, the Potency is 5.17 µM (active). Still for that read-out and setting: with `CCn1c(=O)c([N+](=O)[O-])c(NCc2ccco2)c2ccccc21` the figure was 5.8 µM (active). On the same count and under the same terms, the result for `O=C(CN1C(=O)S/C(=C\c2ccccc2Cl)C1=O)NC1C=CS(=O)(=O)C1` (stereo not given) reads 18.4 µM (active); that for `Nc1nonc1N/N=C/c1c(O)ccc2ccccc12`, 6.51 µM (active); that for `Cc1cc(=O)n2nc(-c3ccccc3)sc2c1C#N`, 4.11 µM (active). On the same count and under the same terms, with `O=[N+]([O-])c1cncc([N+](=O)[O-])c1Nc1cccc(O)c1` the figure was 14.6 µM (active). With `Cc1ccc(Cn2c(/C=C/c3ccco3)nc3ccccc32)cc1`, the Potency was 2.31 µM (active). On to `CCOc1c(Br)cc(C(N)=O)cc1OCc1ccccc1`, for which the “activation” value was 20.2%.

Consider `CCC1C/C(=C/c2cccs2)C(=O)/C(=C/c2cccs2)C1` (stereo not given), for which the Potency was 2.31 µM (active). The same measure, in the same setting: with `COc1ccc(C(C#N)=C2C=CC(=NO)C=C2)cc1` the figure was 1.3 µM (active); with `Nc1nc(/C=C/c2ccc(F)cc2)nc(-c2ccccc2O)n1`, 2.59 µM (active); with `CCCc1c(C(=O)N/N=C/c2cccs2)nnn1-c1nonc1N`, 4.11 µM (active).

As for `Cc1ccc(Cc2c(-c3ccco3)nc3c(C)cc(Br)cn23)cc1`, the Potency is 20.6 µM (active). Same read-out and setting: the result for `COC(=O)c1c(NC(=O)c2ccccc2)sc(C(N)=O)c1C` reads 1.46 µM (active); that for `O=C(/C=C/c1ccco1)Nc1ccccc1N1CCCCC1`, 1.16 µM (active); that for `Cc1sc2ncnc(SCc3ccco3)c2c1C`, 2.91 µM (active). Same read-out and setting: with `C/C(=N\Nc1ccccn1)c1ccc(Br)s1` the figure was 7.31 µM (active); with `COc1ccc(NC(=O)c2cc(-c3ccco3)on2)c(OC)c1`, 2.31 µM (active); with `COc1cc2c(cc1NC(=O)c1ccco1)CCCC2`, 3.26 µM (active). Still for that read-out and setting: with `O=c1oc(CCCO)cc2ccc(C#Cc3ccsc3)cc12` the figure was 2.31 µM (active); with `O=C(Cn1cnc2scc(-c3cccc([N+](=O)[O-])c3)c2c1=O)NCc1ccco1`, 7.31 µM (active); with `CC1Sc2n(c3ccccc3[n+]2C)N=C1c1ccccc1` (stereo not given), 7.31 µM (active).

Regarding `O=C(Nc1ncc2c(n1)-c1ccccc1CC2)c1cccs1`, the Potency is 2.31 µM (active). `O=Cc1c(Sc2ccccn2)nc2ccccn2c1=O`: the Potency was 20.6 µM (active). Still for that read-out and setting: the result for `NC(=O)c1c(NC(=O)c2ccc([N+](=O)[O-])o2)sc2c1CCCC2` reads 2.91 µM (active); that for `c1ccc2c(c1)nnn2-c1ncnc2sccc12`, 13 µM (active). Regarding `N#CC1=C(N)Oc2c(ccc3ccccc23)C1c1ccsc1` (stereo not given), the “activation” value was 23.4%.

For the molecule `Cc1ccc(-c2nc3cccnc3s2)cc1NC(=O)c1ccco1`, the Potency is 8.2 µM (active). Still for that read-out and setting: the result for `O=C(/C=C/Nc1ccc(F)c(Cl)c1)c1ccco1` reads 1.3 µM (active); that for `O=C(/C=C/c1ccco1)Nc1ccc2nn(-c3ccccc3)nc2c1`, 7.31 µM (active); that for `O=C1/C(=C/c2ccccc2O)SC(=S)N1Cc1cccnc1`, 4.61 µM (active).

With `CCOC(=O)c1sc(NC(=O)c2ccccc2F)c(C(N)=O)c1C`, the Potency was 2.31 µM (active). Consider `NC(=O)N/N=C/c1ccccc1OC(=O)c1ccccc1Br`, for which the Potency is 3.26 µM (active). Still for that read-out and setting: the result for `O=c1[nH]ncc(N/N=C\c2cccs2)c1Cl` reads 20.6 µM (active); that for `COc1cccc(-c2nc(-c3ccccc3)no2)c1`, 2.91 µM (active). On the same count and under the same terms, with `CN(Cc1ccccc1)C(=O)c1ccc([N+](=O)[O-])o1` the figure was 16.4 µM (active); with `Cc1cc(NC(=S)NC(=O)c2ccco2)c2ccccc2n1`, 2.59 µM (active); with `O=C(/C=C/Nc1ccc(F)cc1)c1cccs1`, 6.51 µM (active).

For the molecule `CCn1c(NC(=O)c2ccccc2)nc2ccccc21`, the Potency is 3.66 µM (active). Still for that read-out and setting: the result for `N#Cc1cccn1-c1nccc(-c2cccs2)n1` reads 4.61 µM (active). For `CCC(CC)c1nnc(NC(=O)/C=C/c2ccco2)s1`, the Potency is 1.46 µM (active). For `CCc1ccc(/C=C/c2c([N+](=O)[O-])c(=O)n(C)c(=O)n2C)cc1`, the Potency was 11.6 µM (active).

As to `O=C1C2C3C=CC(C4CC34)C2C(=O)N1/N=C/c1ccc([N+](=O)[O-])o1` (stereo not given), the Potency is 3.66 µM (active). The same measure, in the same setting: with `O=C(NC(=S)Nc1cc(C(F)(F)F)ccc1Cl)c1ccccc1` the figure was 2.91 µM (active); with `COc1ccc2oc3cc(Cl)ccc3c(=O)c2c1`, 9.2 µM (active); with `COc1ccc2oc3ccccc3c(=O)c2c1`, 23.1 µM (active).

With `CC1CCCCC1NC(=O)COC(=O)c1c2c(nc3ccccc13)/C(=C/c1ccco1)CC2` (stereo not given), the Potency was 8.2 µM (active). As for `Cc1nn(-c2cccc(C(F)(F)F)c2)c(=O)c2ccccc12`, the Potency was 3.66 µM (active). Still for that read-out and setting: the result for `c1ccc(Cc2c(-c3ccco3)nc3c4ccccc4ccn23)cc1` reads 9.2 µM (active). The same measure, in the same setting: the result for `CCn1ncc(Br)c1C(=O)Nc1cc([N+](=O)[O-])ccc1C` reads 2.91 µM (active). The same measure, in the same setting: with `O=C(Nc1cccc2nsnc12)c1cccs1` the figure was 2.91 µM (active). `Cc1cc(C)c2oc(-c3ccc(C)c(NC(=O)/C=C/c4ccco4)c3)nc2c1`: the Potency was 2.91 µM (active). On the same count and under the same terms, the result for `S=C(NCc1ccco1)Nc1ccccn1` reads 9.2 µM (active).

With `COc1ccc(Cl)cc1NC(=O)CCS(=O)(=O)c1cccc2nonc12`, the Potency was 16.4 µM (active). In the case of `Fc1ccccc1-c1nc(-c2ccc(Cl)cc2)no1`, the Potency is 3.26 µM (active). Still for that read-out and setting: with `Cc1cccc(C)c1OCC(=O)N/N=C/C=C/c1ccco1` the figure was 0.517 µM (active); with `C(=N/n1c2ccccc2c2ccccc21)/c1ccco1`, 2.31 µM (active); with `COc1c(C(=O)Nc2nnc(C3CC3)s2)csc1Cl`, 8.2 µM (active).

On to `CC(C)(C)/C(O)=C/c1nc2cc(Cl)ccc2oc1=O`, for which the Potency was 13 µM (active). On the same count and under the same terms, the result for `CCn1c(/C=C/c2ccccc2F)nc2ccccc2c1=O` reads 2.31 µM (active). The same measure, in the same setting: the result for `CCN1C(=O)/C(=C\c2ccco2)C(C(=O)OC)=C1C` reads 3.26 µM (active). Consider `O=C(/C=C/c1ccco1)Nc1ccc(Cl)c(-c2nc3cc(Cl)ccc3o2)c1`, for which the Potency was 1.16 µM (active).

As to `Cc1cccc(NC(=O)Nc2ccccc2[N+](=O)[O-])n1`, the Potency is 8.2 µM (active).

As for `CC(/C=N/Nc1nnc2c(n1)[nH]c1ccccc12)=C\c1ccco1`, the Potency was 10.3 µM (active). For `CCCn1nc([N+](=O)[O-])c(C(C#N)c2nc3ccccc3s2)c(Cl)c1=O` (stereo not given), the Potency is 2.31 µM (active). Still for that read-out and setting: the result for `CCCCn1c(O)c(N=Nc2ccccn2)c2ccccc21` reads 2.91 µM (active); that for `Cc1ccc(C)c(NC(=O)COC(=O)c2cc(=O)c3ccccc3o2)c1`, 20.6 µM (active); that for `O=c1[nH]n(Cc2ccccc2)c(=O)c2ccccc12`, 4.11 µM (active). On the same count and under the same terms, the result for `Cc1c(=O)n(OCc2ccc(Cl)cc2)c2ccccc2[n+]1[O-]` reads 1.64 µM (active); that for `Cc1ccc(O)c(NC(=O)c2cccc(NC(=O)c3ccco3)c2)c1`, 2.59 µM (active). As to `O=[N+]([O-])c1cc(Cl)cc(/C=N/Nc2nc3ccccc3s2)c1O`, the “activation” value is 16.4%. With `COc1ccc(Cc2c(-c3ccccc3)nc3c4ccccc4ccn23)c(C)c1`, the Potency is 6.51 µM (active).

In the case of `Clc1ccc2c(NCc3ccccn3)ncnc2c1`, the Potency was 4.61 µM (active). Still for that read-out and setting: the result for `Cc1cc(NC(=O)c2ccccc2F)nc2c1c(=O)oc1ccccc12` reads 0.58 µM (active); that for `c1ccc2nc3c(ccc4ccccc43)cc2c1`, 9.2 µM (active). The same measure, in the same setting: the result for `O=[N+]([O-])c1cc2c(cc1Br)-c1ccccc1C2` reads 2.31 µM (active); that for `NC(=O)c1nc(Nc2ccccc2)sc1NC(=O)c1ccccc1Br`, 2.31 µM (active); that for `Cc1ccc2[nH]c(=O)c3cc(C(=O)N(C)Cc4ccco4)sc3c2c1`, 11.6 µM (active). On the same count and under the same terms, the result for `O=C(N=Nc1c(O)[nH]c2ccc(Br)cc12)c1ccco1` reads 3.26 µM (active). As for `CNc1ccccc(C(=O)/C=C/c2ccccc2OC)c1=O`, the Potency is 20.6 µM (active). Still for that read-out and setting: the result for `O=C(CCNc1cc(Cl)cc(Cl)c1)c1cccs1` reads 6.51 µM (active). Still for that read-out and setting: the result for `COc1ccc(S(=O)(=O)NCCc2csc3nc(-c4ccc(Cl)cc4)nn23)cc1C` reads 5.17 µM (active). Same read-out and setting: with `c1ccc(N=NC2=NN(c3ccccc3)CS2)cc1` the figure was 5.8 µM (active).

On to `C[C@H]1CCC[C@]2(C)C[C@H]3OC(=O)C(CN4CCCCCC4)[C@H]3C=C12` (stereo not given in full), for which the Potency is 5.8 µM (active). The same measure, in the same setting: the result for `CC1CCN(CC2C(=O)O[C@@H]3C[C@@]4(C)CCC[C@H](C)C4=C[C@H]23)CC(C)(C)C1` (stereo not given in full) reads 5.8 µM (active).
